Experimental data reported in PubChem BioAssay AID1851 (National Center for Advancing Translational Sciences (NCATS), 2009).
Among all 16,000 compounds or so, about 4,000 (25%) were called active. Roughly 26% stayed inconclusive and do not appear here. The list is a sample of the results. Unmarked numbers belong to inactive results. Calls follow the shape of the dose curve; as a rule, active = well fitted curve in the direction sought with a large enough effect; inconclusive = small, poorly fitted or top-dose-only effect, or effect the other way; inactive = no such curve, though single readings can be large or run the other way.

Biological target: Cytochrome P450 2C9 (Homo sapiens) (UniProt P11712)
Sequence (P11712 whole entry, looked up): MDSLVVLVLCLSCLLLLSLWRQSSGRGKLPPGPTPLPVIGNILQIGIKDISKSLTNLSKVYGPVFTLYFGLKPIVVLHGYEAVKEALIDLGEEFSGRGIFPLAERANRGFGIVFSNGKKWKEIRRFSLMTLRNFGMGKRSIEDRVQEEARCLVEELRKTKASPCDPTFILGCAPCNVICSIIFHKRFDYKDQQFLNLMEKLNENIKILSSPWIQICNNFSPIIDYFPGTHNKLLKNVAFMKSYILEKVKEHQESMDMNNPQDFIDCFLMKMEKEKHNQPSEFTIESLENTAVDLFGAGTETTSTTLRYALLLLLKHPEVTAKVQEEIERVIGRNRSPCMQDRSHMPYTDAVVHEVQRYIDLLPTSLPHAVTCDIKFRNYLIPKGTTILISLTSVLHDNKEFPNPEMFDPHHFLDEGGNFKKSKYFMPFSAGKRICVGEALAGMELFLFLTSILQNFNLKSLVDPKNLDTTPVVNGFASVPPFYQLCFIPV
Assay: Cytochrome panel assay with activity outcomes
Settings: recombinant CYP, pro-luciferin dealkylation, luminescence, p450-cyp2c9; series mostly up to 57.1 µM
% is scaled to controls: 0 for no effect and ±100 for the full control effect.

Row | SMILES | AC50 | activity, negative = inhibition
1 | CC1=NN(c2ccccc2)C(=O)[C@@H]1N=Nc1ccc(S(N)(=O)=O)cc1 |  | 3.33% [at 11.4 µM]
2 | CC(=O)N1CCC[C@@]2(CCN(c3ccccc3)C2)C1 | inactive | 
3 | CCNc1ncc2nc(-c3cccc(C#N)c3)c(=O)n(C)c2n1 | inactive | 
4 | COc1cc2ccccc2cc1C(=O)Nc1ccc(S(=O)(=O)Nc2cc(C)on2)cc1 | 12.6 µM (active) | 
5 | C=CCNC(=O)c1ccc2nc(-c3ccccc3)c(-c3ccccc3)nc2c1 | 14.1 µM (active) | 
6 | O=C(NCC1CCCO1)C(c1cccnc1)N(C(=O)Cc1cccs1)c1cccnc1 (stereo not given) | inactive | 
7 | Cc1noc(C)c1-c1cncnc1N(C)Cc1ccco1 |  | 17.6% [at 2.29 µM]
8 | CN(C)Cc1ccccc1-c1cc(NCc2ccccc2)ncn1 |  | -1.3% [at 2.29 µM]
9 | C[N@+]1(CCC(=O)c2ccccc2)CC[C@H]2CC[C@H](C2)C1 |  | 8.55% [at 11.4 µM]
10 | O=C1[C@@H]2C=CC=CC2=NC(=S)N1CCN1CCC(=C(c2ccc(F)cc2)c2ccc(F)cc2)CC1 | 31.6 µM (active) | 
11 | CC(=O)OC[C@@H]1O[C@H](CCO/N=C(\C)CCN2CCCc3nc(C)c(C)cc32)C=C[C@@H]1OC(C)=O |  | -1.93% [at 11.4 µM]
12 | CC(C)=NOCc1ccc(-c2cc(-c3ccccc3)no2)cc1 |  | 12% [at 11.4 µM]
13 | CC(=O)c1cc(NC(=O)c2ccccc2)c(=O)oc1/C=C/N(C)C | inactive | 
14 | COc1ccc(-c2oc3ccccc3c(=O)c2OC(=O)c2ccc(C)cc2)cc1 | 1.26 µM (active) | 
15 | O=C(c1cc(Cl)c(=O)n(Cc2ccc(Cl)cc2)c1)N1CCOCC1 | inactive | 
16 | CN(C)S(=O)(=O)c1cccc(NC(=O)COC(=O)c2ccc(Br)o2)c1 | 6.31 µM (active) | 
17 | CC1(C)Cc2ccccc2C(N/N=C/c2cccc(F)c2)=N1 | 14.1 µM (active) | 
18 | COc1ccccc1NC(=S)NCCc1ccccc1 | inactive | 
19 | O=C(COc1ccccc1)Nc1cc(C(F)(F)F)ccc1N1CCCC1 | 14.1 µM (active) | 
20 | CC1(C)OCC([C@H](O)C2=CCCCC2=O)CO1 |  | 2.86% [at 11.4 µM]
21 | CCN(CC)S(=O)(=O)N1CCC(C(=O)NCc2ccc(C)cc2)CC1 | inactive | 
22 | CCN(CC)CCOC(=O)[C@@H](c1ccccc1)C1CCCCC1 |  | -9.95% [at 25.6 µM]
23 | Cn1c(=NC(=O)CCl)sc2ccccc21 | inactive | 

Row | SMILES | AC50 | activity, negative = inhibition
24 | Cc1cc2ccc(OC(=O)c3ccc(N=C(N)N)cc3)cc2oc1=O |  | 3.7% [at 11.4 µM]
25 | Cc1cc(C)n2c(SCC(=O)N(C)C3CCS(=O)(=O)C3)nnc2n1 (stereo not given) | inactive | 
26 | COc1ccc(C(=O)N2CCC3(CCCN(C(=O)Nc4cccc(F)c4)C3)CC2)cc1 | inactive | 
27 | Cc1noc(C)c1C(=O)N1CCC2(CCN(Cc3ccncc3)CC2)CC1 | inactive | 
28 | CC(=O)c1ccc(S(=O)(=O)NC(=O)NC2CCCCC2)cc1 |  | -9.98% [at 25.6 µM]
29 | NC(=S)N/N=C/c1ccccc1OCc1cccc(Cl)c1 | 1.58 µM (active) | 
30 | Cc1ccc(S(=O)(=O)N=Nc2c(O)[nH]c3cc(O)c(C(=O)O)cc23)cc1 |  | 3.49% [at 11.4 µM]
31 | Cn1c(=O)c2c(ncn2CCO)n(C)c1=O | inactive | 
32 | O=C(c1ccccc1)c1nn(-c2ccccc2)c(=O)cc1C(F)(F)F | 10 µM (active) | 
33 | CCC/C=C(\CCC)C(NS(=O)(=O)c1ccc(Cl)cc1)c1ccc(C(=O)OC)cc1 (stereo not given) | 3.16 µM (active) | 
34 | O=C1[C@H]2[C@H]3[C@H](O)[C@H](O)C/C(=N/OC[C@@H](O)COCc4ccco4)[C@@H]3CC[C@@H]2C(=O)N1C1CCCCC1 |  | -9.96% [at 11.4 µM]
35 | Cc1nn(C(=O)c2ccco2)c(C)c1Sc1ccc(Br)cc1 | 3.98 µM (active) | 
36 | Cc1c(Nc2ncccc2C(=O)O)cccc1C(F)(F)F | inactive | 
37 | Cc1nc2ccccc2n1CC(=O)N/N=C\c1ccccn1 | inactive | 
38 | CN1/C(=C\C=[N+](C)c2ccccc2)C(C)(C)c2ccccc21 | inactive | 
39 | O=C(OCCNC(=O)c1ccc2ccccc2n1)c1ccc(F)cc1 | 10 µM (active) | 
40 | CCc1ccc(C2=Nn3c(nnc3-c3cccs3)SC2)cc1 | 7.08 µM (active) | 
41 | CCOC(=O)N1CCC(NC(=O)CCC(=O)N2CCOc3ccccc32)CC1 | inactive | 
42 | CCOC(=O)c1nnn(-c2nonc2N)c1-c1ccc(C)cc1 | 11.2 µM (active) | 
43 | CS(=O)(=O)Nc1cccc(-c2nc(Nc3ccc(F)cc3)c3ccccc3n2)c1 |  | -24.2% [at 2.29 µM]
44 | Cn1nc(-c2ccc(N3CCOCC3)c(NS(=O)(=O)c3ccc(Cl)cc3)c2)c2ccccc2c1=O | 1 µM (active) | 
45 | O=C(CN1CCCCC1)Nc1cccc([N+](=O)[O-])c1 | inactive | 
46 | COc1ccc(-n2c(=O)c(C)nc3cnc(N4CCOCC4)nc32)cc1 | inactive | 

Row | SMILES | AC50 | activity, negative = inhibition
47 | O=C(O)[C@@H]1CCCNC1 | inactive | 
48 | CCn1c(CCCc2nc3c([nH]2)c(=O)n(C)c(=O)n3C)nc2c1c(=O)n(C)c(=O)n2C |  | 6.37% [at 11.4 µM]
49 | O=C(CSc1nc2ccccc2c(=O)n1NC(=O)Cc1ccccc1)NCc1ccccc1Cl | 0.398 µM (active) | 
50 | Clc1cccc(C=NC=Nc2cccc(Cl)c2)c1 | inactive | 
51 | Nc1ccc(S(=O)(=O)Nc2ccc(Cl)nn2)cc1 | inactive | 
52 | CCCOc1ccc(Cn2c(C)nc([N+](=O)[O-])c2SCC(O)COC)cc1[N+](=O)[O-] (stereo not given) | 11.2 µM (active) | 
53 | O=C1N=C(N2CCC(Cc3ccccc3)CC2)S/C1=C/c1cn[nH]c1-c1ccccc1 | 0.447 µM (active) | 
54 | O=c1c(-c2ccc(F)cc2)nc2cnc(N3CCNCC3)nc2n1Cc1cccs1 | 15.8 µM (active) | 
55 | Cc1noc(C)c1C(=O)N1CCC[C@@]2(CCN(C(=O)NC(C)C)C2)C1 | inactive | 
56 | CCCC(=O)N1CCN(c2ccc(NC(=O)c3ccc(OCC)c([N+](=O)[O-])c3)cc2)CC1 | inactive | 
57 | C[C@H](O)[C@H](O)[C@@H]1CNc2nc(N)[nH]c(=O)c2N1 | inactive | 
58 | COc1ccccc1-c1nccc(NCc2cnc(C)cn2)n1 |  | 19.3% [at 2.29 µM]
59 | Cn1cccc1C(=O)N1CCC2(CCN(Cc3nccs3)CC2)CC1 | inactive | 
60 | Cc1cc(SCC(=O)c2ccccc2)nc(SCC(=O)c2ccccc2)n1 | 0.891 µM (active) | 
61 | COc1ccc2nc(NCN3C(=O)c4ccccc4C3=O)sc2c1 |  | -14.8% [at 11.4 µM]
62 | O=C(Nc1cnn(Cc2ccc(Cl)cc2Cl)c1)c1cc(-c2cccs2)on1 | 8.91 µM (active) | 
63 | O=C(c1csnn1)N1CCC[C@@]2(CCN(Cc3nccs3)C2)C1 | inactive | 
64 | COc1ccc(/C=N/NC(=O)C2CCN(c3ncc(C(F)(F)F)cc3Cl)CC2)cc1 | inactive | 
65 | O=[N+]([O-])/C=C\c1cc2ccccc2[nH]1 |  | 11.3% [at 11.4 µM]
66 | COc1ccc(-c2noc(C3CCCN(C(=O)c4ccccc4OC)C3)n2)cc1OC (stereo not given) | 11.2 µM (active) | 
67 | Cc1c(-c2ccccc2)oc2c(C(=O)OCCN3CCCCC3)cccc2c1=O |  | -17.4% [at 25.6 µM]
68 | C[C@@H]1O[C@@H](O)[C@@H](O)[C@H](O)[C@H]1O |  | 0.774% [at 11.4 µM]
69 | CC1=NS(=O)(=O)c2cc(Cl)ccc2N1 | inactive | 

Row | SMILES | AC50 | activity, negative = inhibition
70 | CCCn1c(C)nc2c(c1=O)c1nc3ccccc3nc1n2CCC1=CCCCC1 | 5.62 µM (active) | 
71 | COc1ccc(COC(=O)N/N=C2/C[C@@H](O)[C@@H](O)[C@@H]3[C@@H]4C(=O)N([C@@H](C)c5ccccc5)C(=O)[C@H]4CC[C@H]23)cc1 |  | 0.0971% [at 11.4 µM]
72 | N[C@@H](CSC(=O)c1ccccc1)C(=O)O |  | 18.3% [at 11.4 µM]
73 | N#C[C@@H](N=Nc1ccccc1C(=O)O)C(N)=O |  | -3.32% [at 11.4 µM]
74 | CC(C)(C)NC(=O)CSC(=Nc1ccc(F)cc1)NC#N | 12.6 µM (active) | 
75 | O=C(NCc1n[nH]c(=S)n1-c1cccc(Cl)c1)c1ccc(S(=O)(=O)N2CCCC2)cc1 | 17.8 µM (active) | 
76 | O=C(c1ccccc1)c1ccc(OCCn2cnc3ccccc3c2=O)cc1 | 2.82 µM (active) | 
77 | Cc1noc(C)c1C(=O)N1CCC[C@@]2(CCN(Cc3cc(C(F)(F)F)cc(C(F)(F)F)c3)C2)C1 | inactive | 
78 | Cc1ccc(-n2c(C)cc(C(=S)N3CCOCC3)c2C)cc1C | 11.2 µM (active) | 
79 | CC(C)NC[C@@H](O)COc1ccc(COCCOC(C)C)cc1 | inactive | 
80 | O=C(O)CSc1cc(C(F)(F)F)nc(-c2ccccn2)n1 | inactive | 
81 | COc1cccc(/C=c2/s/c(=C(\C#N)C(=O)N3CCOCC3)n(-c3ccccc3)c2=O)c1 | inactive | 
82 | NC[C@@H]1O[C@H](O[C@@H]2[C@H](O[C@@H]3O[C@H](CO)[C@@H](COC[C@H]4O[C@@H](CN)[C@@H](O)[C@@H](O)[C@@H]4N)[C@@H]3O)[C@@H](O)[C@@H](N)C[C@H]2N)[C@@H](N)[C@H](O)[C@@H]1O |  | -9.36% [at 25.6 µM]
83 | CO[C@@H]1/C=C\O[C@]2(C)Oc3c(C)c(O)c4c(O)c(cc(O)c4c3C2=O)NC(=O)/C(C)=C\C=C/[C@H](C)[C@@H](O)[C@H](C)[C@H](O)[C@H](C)[C@H](OC(C)=O)[C@@H]1C |  | -6.49% [at 11.4 µM]
84 | O=[N+]([O-])c1ccccc1/C=N/n1c(COc2ccccc2)n[nH]c1=S | 3.55 µM (active) | 
85 | CC(=O)OC[C@@H]1O[C@@H](O/N=C2/C[C@@H](O)[C@@H](O)[C@@H]3[C@H]4C(=O)N(c5ccc(F)cc5F)C(=O)[C@@H]4CC[C@H]23)[C@H](OC(C)=O)[C@H](OC(C)=O)[C@@H]1OC(C)=O |  | 29.1% [at 11.4 µM]
86 | c1cncc(-c2cncnc2NC2CCNCC2)c1 |  | 17.3% [at 2.29 µM]
87 | O=C(N/N=C/C1C(c2ccccc2)C1(Cl)Cl)c1cccc(Br)c1 (stereo not given) | 2 µM (active) | 
88 | FC(F)(F)c1ccccc1-c1ccc2ncnc(N3CCOCC3)c2c1 |  | -28.6% [at 2.29 µM]
89 | O=C(NNC(=S)Nc1ccccc1)C1CC1 | inactive | 
90 | CCNc1ncc2nc(-c3ccc(F)cc3)c(=O)n(C)c2n1 | inactive | 
